This is part of a sample that, as a whole, favours compounds with a hit. Of some 79,000 tested, about 15% had one in any assay. The source made the active and inactive calls. Cut-off read from the data, not from the text of the source: active = growth inhibition above about 70%; inactive = the rest.
Experiments:
[1] = NCI Yeast Anticancer Drug Screen. Data for the rad50 strain (AID 155);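 note: 0% = growth of vehicle-only cultures of the same strain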; settings: S. cerevisiae rad50 strain growth inhibition; at 50.0 µM; active compounds read high
In short: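 Cells are treated with compound, grown, and their growth is then scored against vehicle-only cultures of the same repair-deficient yeast strain.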

[2] = NCI Yeast Anticancer Drug Screen. Data for the mec2-1 strain (AID 157); settings: S. cerevisiae mec2-1 strain, at 50.0 µM, active compounds read high
In short: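 Strain: mec2-1 (DNA repair/cell cycle alteration). Compound exposure, then growth measured; inhibition expressed relative to vehicle.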

[3] = NCI Yeast Anticancer Drug Screen. Data for the sgs1 mgt1 strain (AID 161);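 note: 0% = growth of cultures given vehicle only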; settings: S. cerevisiae sgs1 mgt1 strain, at 50.0 µM, active compounds read high
In short: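 Mutant yeast exposed to compound; growth scored against vehicle-only wells.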

[4] = NCI Yeast Anticancer Drug Screen. Data for the cln2 rad14 strain (AID 165);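 note: 0% = growth equal to vehicle treated cultures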; settings: S. cerevisiae cln2 rad14 strain, at 50.0 µM, active compounds read high
In short: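 Compounds are applied to the cln2 rad14 yeast strain, and growth is then compared with that of vehicle-treated cultures to give inhibition.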

[5] = NCI Yeast Anticancer Drug Screen. Data for the bub3 strain (AID 167); settings: S. cerevisiae bub3 mutant strain, at 50.0 µM, active compounds read high
In short: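 Part of a panel of yeast mutants defective in DNA damage repair or cell cycle regulation. Each strain is grown with compound, and inhibition is calculated relative to solvent-treated cultures.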

[6] = NCI Yeast Anticancer Drug Screen. Data for the mlh1 rad18 strain (AID 175); settings: S. cerevisiae mlh1 rad18 strain growth inhibition; at 50.0 µM; active compounds read high
In short: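 Read-out is yeast growth inhibition, calculated against vehicle-only controls. The compound was applied to a strain engineered with DNA damage repair alterations.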

Measured: growth inhibition

CCCCCCCCOC(=O)C12Oc3ccc(-c4ccc5c(c4O)C(O)=C4C(=O)CC(C)C(O)C4(C(=O)OCCCCCCCC)O5)c(O)c3C(O)=C1C(=O)CC(C)C2O (stereo unspecified)
inactive: [1] 16.4% | [2] 2.95% | [3] 11.4% | [4] 7.6% | [5] 33.6% | [6] -54.6%

Cc1ccc(NC(=O)/C(=N\NC(N)=O)c2c(O)c3ccccc3[nH]c2=O)cc1
inactive: [1] 1.45% | [2] 4.6% | [3] -10.5% | [4] 7.85% | [5] -3.05% | [6] -33%

COC(=O)C(/C(=N/NC(N)=O)C(=O)Nc1ccc(C)cc1)c1nc2ccc([N+](=O)[O-])cc2[nH]c1=O (stereo unspecified)
inactive: [1] 22.1% | [2] 26.3% | [3] 0.45% | [4] -48.4% | [5] -11% | [6] 42.8%

Clc1ccc(C2NN=C3c4ccccc4OCC32)cc1 (stereo unspecified)
inactive: [1] -7.85% | [2] -24.1% | [3] -3% | [4] 7.85% | [5] 1.3% | [6] 17.2%

COc1c(O)ccc(C2=Cc3ccc(O)cc3OC2)c1OC
active: [1] 80.2% | [2] 91.5% | [3] 88.2% | [4] 88.3% | [5] 88.7%
inactive: [6] -25.6%

CC(C)CCCC(C)[C@H]1CC[C@H]2[C@@H]3CC[C@H]4C[C@@H](CCC=C(c5cc(Cl)c(O)c(C(=O)O)c5)c5cc(Cl)c(O)c(C(=O)O)c5)CC[C@]4(C)[C@H]3CC[C@]12C (stereo partly specified) (tested in a mixture with another compound)
inactive: [1] 0.95% | [2] 22.4% | [3] 3.45% | [4] -8.4% | [5] 10.7% | [6] 51.2%
